From PubChem BioAssay (Tox21)
Values without a mark were called inactive. Results filed as inconclusive are left out. Calls of active or inactive are those of the source. Calls follow the shape of the full dose curve.

biological target: Acetylcholinesterase (Homo sapiens) (UniProt P22303); test: Acetylcholinesterase (AChE) small molecule antagonists: enzyme-based qHTS assay (AID 1347397); details: Potency: AChE enzyme activity inhibition; outcome: AChE enzyme activity inhibition; series mostly up to 115 µM; activity change, negative = inhibition: at the top concentration; also: nearly all actives have a fitted effect of over 55% in size
Sequence (P22303 whole entry, looked up): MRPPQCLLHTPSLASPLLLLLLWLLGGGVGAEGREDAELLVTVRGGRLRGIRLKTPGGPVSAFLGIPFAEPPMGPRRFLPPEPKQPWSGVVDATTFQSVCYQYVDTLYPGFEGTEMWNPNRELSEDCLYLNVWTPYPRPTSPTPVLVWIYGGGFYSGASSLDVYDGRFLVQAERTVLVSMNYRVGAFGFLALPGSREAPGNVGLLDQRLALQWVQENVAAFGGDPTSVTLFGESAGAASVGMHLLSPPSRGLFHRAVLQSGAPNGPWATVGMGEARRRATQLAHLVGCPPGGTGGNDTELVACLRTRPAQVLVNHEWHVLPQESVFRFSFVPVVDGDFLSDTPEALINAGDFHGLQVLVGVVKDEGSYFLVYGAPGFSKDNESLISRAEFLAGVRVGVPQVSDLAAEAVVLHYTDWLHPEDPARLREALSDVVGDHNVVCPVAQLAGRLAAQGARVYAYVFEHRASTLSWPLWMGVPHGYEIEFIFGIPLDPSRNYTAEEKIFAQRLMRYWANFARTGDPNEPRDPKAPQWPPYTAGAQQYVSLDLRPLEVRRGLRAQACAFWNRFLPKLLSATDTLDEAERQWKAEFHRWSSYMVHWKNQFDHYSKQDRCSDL
Outline: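 Recombinant human AChE (50 mU/mL) preincubated with compound 30 min at room temperature; acetylthiocholine plus DTNB then added, and thiocholine formation read colorimetrically after 10 min at room temperature. DMSO served as vehicle control.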
% is scaled to controls: 0 for no effect and ±100 for the full control effect.

Compound | Potency | activity change, negative = inhibition
C[Si](O[Si](C)(C)C)O[Si](C)(C)C | inactive | 
O=C(Nc1cccc(C(F)(F)F)c1)c1cc(Br)cc(Br)c1O |  | -1.56%
OC(CCl)CCl | inactive | 
C=CC(=O)CC |  | 1.06%
CCN(CC)c1ccc(C=O)c(O)c1 |  | -13.6%
CCC(C(=O)NC(=O)NC(C)=O)c1ccccc1 (stereo not given) |  | -0.97% [at 53 µM]
CCCc1cc(=O)[nH]c(=S)[nH]1 | inactive | 
c1ccc2[nH]c(-c3cscn3)nc2c1 | inactive | 
O=C1c2ccccc2C(=O)c2c(O)ccc(O)c21 |  | 0.516%
O=S(=O)(O)c1cc(Cl)c(Cl)cc1Cl |  | 1.18%
N[C@@H](Cc1cc(I)c(Oc2cc(I)c(O)c(I)c2)c(I)c1)C(=O)O | inactive | 
CNC(=O)c1ccccc1 |  | -0.273%
C[C@@H]1[C@H](O)[C@@H](C)/C=C/C=C\C=C\C=C\C=C\C=C\C=C\[C@H](O[C@@H]2O[C@H](C)[C@@H](O)[C@H](N)[C@@H]2O)C[C@@H]2O[C@](O)(C[C@@H](O)C[C@@H](O)[C@H](O)CC[C@@H](O)C[C@@H](O)CC(=O)O[C@H]1C)C[C@H](O)[C@H]2C(=O)O (stereo in doubt) |  | 2.03%
OCCc1ccccn1 |  | 0.384%
CCCCCCCCCCCSCC(=O)O |  | 1.92%
COc1cc(NC(=O)CC(C)=O)c(OC)cc1Cl | inactive | 
CCCCCCCCC/C=C/CC1CC(=O)OC1=O (stereo not given) | inactive | 
CC(=O)Oc1ccc(C)cc1 | inactive | 
C=CCOc1cc(Cl)ccc1C(=O)NCCN(CC)CC |  | 0.0377% [at 53 µM]
CC(=O)OCc1ccco1 | inactive | 

Compound | Potency | activity change, negative = inhibition
O=C(Oc1ccccc1)c1ccccc1O | inactive | 
CCCC(C)CO (stereo not given) |  | -2.04%
O=C(NCN1CCOCC1)c1cnccn1 |  | 0.405% [at 53 µM]
COCCC(=O)OC |  | -0.278%
O=c1c(O)c(-c2ccc(O)c(O)c2)oc2cc(O)cc(O)c12 | inactive | 
Cc1nc2ccccc2c(=O)o1 |  | 1.64%
O=C(/C=C/c1ccc([N+](=O)[O-])cc1)c1ccccc1 |  | -0.0103%
CC1=CCC(O)(C(C)C)CC1 (stereo not given) |  | -1.42%
C[Si](C)O[Si](C)C |  | -0.532%
C1CSCCS1 |  | 0.545%
CC(=O)NCc1c(I)c(NC(C)=O)c(I)c(C(=O)O)c1I |  | 0.513% [at 53 µM]
CN(C)C(=O)NC1(c2ccccc2)CCN(CCC[C@]2(c3ccc(Cl)c(Cl)c3)CCCN(C(=O)c3ccccc3)C2)CC1 |  | 0.197% [at 23.6 µM]
CC(C)(C)C(=O)OCOC(=O)[C@@H]1N2C(=O)[C@@H](NC(=O)[C@H](N)c3ccccc3)[C@H]2SC1(C)C |  | -0.0435% [at 53 µM]
C(=C/c1ccccc1)/c1ccccc1 |  | 0.259%
CC(C)c1cccc(C(C)C)c1N |  | 0.0534%
CC(C)CC(=O)OCc1ccccc1 |  | 0.555%
CNC(=O)N(c1ccccc1)c1ccccc1 |  | -3.33%
O=C(O)c1ccc([N+](=O)[O-])cc1 | inactive | 
c1ccc2c(c1)[nH]c1ccccc12 | inactive | 
CCCC/C=C\CCCCCCCCCC=O |  | 1.19%

biological target: Acetylcholinesterase (Homo sapiens) (UniProt P22303); test: Acetylcholinesterase (AChE) small molecule antagonists: fluorescence cell-based qHTS assay (AID 1347398); details: SH-SY5Y cells; Potency: AChE activity; outcome: AChE activity; series mostly up to 115 µM; activity change, negative = inhibition: at the top concentration; also: nearly all actives have a fitted effect of over 50% in size; also: potency is read from the fitted curve at half-maximal effect
Outline: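 SH-SY5Y cells (2000/well), attached overnight, incubated with compound 30 min at 37 C. Acetylthiocholine plus Thiolite Green then added for 40 min at room temperature. Thiocholine fluorescence (Ex/Em 490/520 nm) reports cellular AChE activity.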

Compound | Potency | activity change, negative = inhibition
C[Si](O[Si](C)(C)C)O[Si](C)(C)C | inactive | 
O=C(Nc1cccc(C(F)(F)F)c1)c1cc(Br)cc(Br)c1O |  | -1.06%
OC(CCl)CCl | inactive | 
C=CC(=O)CC |  | 6.72%
CCN(CC)c1ccc(C=O)c(O)c1 | 35.6 µM (active) | 
CCC(C(=O)NC(=O)NC(C)=O)c1ccccc1 (stereo not given) |  | 0.898% [at 53.7 µM]
CCCc1cc(=O)[nH]c(=S)[nH]1 | inactive | 
c1ccc2[nH]c(-c3cscn3)nc2c1 | inactive | 
O=C1c2ccccc2C(=O)c2c(O)ccc(O)c21 |  | -6.61%
O=S(=O)(O)c1cc(Cl)c(Cl)cc1Cl |  | 4.26%
N[C@@H](Cc1cc(I)c(Oc2cc(I)c(O)c(I)c2)c(I)c1)C(=O)O | inactive | 
CNC(=O)c1ccccc1 |  | 4.99%
C[C@@H]1[C@H](O)[C@@H](C)/C=C/C=C\C=C\C=C\C=C\C=C\C=C\[C@H](O[C@@H]2O[C@H](C)[C@@H](O)[C@H](N)[C@@H]2O)C[C@@H]2O[C@](O)(C[C@@H](O)C[C@@H](O)[C@H](O)CC[C@@H](O)C[C@@H](O)CC(=O)O[C@H]1C)C[C@H](O)[C@H]2C(=O)O (stereo in doubt) |  | 2.27%
OCCc1ccccn1 |  | 0.573%
CCCCCCCCCCCSCC(=O)O |  | -16.5%
COc1cc(NC(=O)CC(C)=O)c(OC)cc1Cl | inactive | 
CCCCCCCCC/C=C/CC1CC(=O)OC1=O (stereo not given) | inactive | 
CC(=O)Oc1ccc(C)cc1 | inactive | 
C=CCOc1cc(Cl)ccc1C(=O)NCCN(CC)CC |  | -23.4% [at 53.7 µM]
CC(=O)OCc1ccco1 | inactive | 

Compound | Potency | activity change, negative = inhibition
O=C(Oc1ccccc1)c1ccccc1O | inactive | 
CCCC(C)CO (stereo not given) |  | 6.7%
O=C(NCN1CCOCC1)c1cnccn1 |  | 0.933% [at 53.7 µM]
COCCC(=O)OC |  | 4.32%
O=c1c(O)c(-c2ccc(O)c(O)c2)oc2cc(O)cc(O)c12 | inactive | 
Cc1nc2ccccc2c(=O)o1 |  | 0.405%
O=C(/C=C/c1ccc([N+](=O)[O-])cc1)c1ccccc1 |  | -1.78%
CC1=CCC(O)(C(C)C)CC1 (stereo not given) |  | 6.66%
C[Si](C)O[Si](C)C |  | -5.37%
C1CSCCS1 |  | -1.09%
CC(=O)NCc1c(I)c(NC(C)=O)c(I)c(C(=O)O)c1I |  | 7.49% [at 53.7 µM]
CN(C)C(=O)NC1(c2ccccc2)CCN(CCC[C@]2(c3ccc(Cl)c(Cl)c3)CCCN(C(=O)c3ccccc3)C2)CC1 |  | -16% [at 23.8 µM]
CC(C)(C)C(=O)OCOC(=O)[C@@H]1N2C(=O)[C@@H](NC(=O)[C@H](N)c3ccccc3)[C@H]2SC1(C)C |  | 1.42% [at 53.7 µM]
C(=C/c1ccccc1)/c1ccccc1 |  | 5.79%
CC(C)c1cccc(C(C)C)c1N |  | 3.46%
CC(C)CC(=O)OCc1ccccc1 |  | -0.0756%
CNC(=O)N(c1ccccc1)c1ccccc1 | 35.7 µM (active) | 
O=C(O)c1ccc([N+](=O)[O-])cc1 | inactive | 
c1ccc2c(c1)[nH]c1ccccc12 | inactive | 
CCCC/C=C\CCCCCCCCCC=O |  | -1.9%
